# Assay results taken from PubChem BioAssay.
# Where “and” joins values, the source holds several entries; their conditions need not be identical. Equal values may be shown once. Inconclusive results are not listed. Calls of active or inactive are those of the source.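 The calls were made as follows, unless noted: active = normalized viability below 100% at a tested concentration; inactive = the rest.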
# Assays:
# [1] = tested on: Aerobactin synthetase IucA (Klebsiella pneumoniae); experiment: IucA aerobactin synthetase inhibitors, biochemical, Tocris library, absorbance (AID 1345561; call rule not given here;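 also: 100% = enzyme without compound and 0% = no enzyme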); conditions: purified IucA enzyme assay, absorbance (OD) read-out; stronger effect = lower value;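 tested at 8 µM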
# [2] = growth inhibition of DIPG glioma cells, dose response, cell-based, JHH-DIPG-1, MIPE4.0, CellTiter-Glo, qHTS (AID 1347062; cut-off not given, nearly all actives have AC50 up to about 27 µM); conditions: JHH-DIPG-1 viability, CellTiter-Glo ATP luminescence
# [3] = growth inhibition of DIPG glioma cells, dose response, cell-based, SU-DIPG-IV, MIPE4.0, CellTiter-Glo, qHTS (AID 1347063; cut-off not given, nearly all actives have AC50 up to about 30 µM;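 also: compound exposure lasted 48 hours before the viability readout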); conditions: SU-DIPG-IV viability, CellTiter-Glo ATP luminescence
# [4] = viability loss in pontine glioma line – cell-based, SU-DIPG-XXV, MIPE5.0, CellTiter-Glo, qHTS, dose response (AID 1347065; cut-off not given, nearly all actives have AC50 up to about 26 µM;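 also: cells exposed to compound for 48 hours before ATP readout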); conditions: CellTiter-Glo ATP luminescence
# [5] = sensitizers of A549 cells to miR-34 induction, primary screen, imaging, A549 dox-inducible miR-34, nuclei and caspase counts (AID 1347080;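 active = compounds whose cell count with miR-34 switched on is under 0.7 times the count with it off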); conditions: A549 miR-34 inducible, Hoechst nuclei count, 48 h
# [6] = modifiers of HSF1 nuclear foci, imaging, Selleck Cancer Library (AID 1347162; in the data active = plate-normalised HSF1 focus index below about 0.46); conditions: human cells, at 10 µM; SSMD: measured here: HSF1 foci SSMD mean; cell count: measured here: cell number; plate-normalised HSF1 focus index: stronger effect = lower value
# [7] = survival rescue of mitochondrial mutant cells in low glucose, primary screen, MELAS cybrids, Rieske KO mouse fibroblasts, CellTiter-Glo (AID 1508586;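 active = mean z-score across replicates of 1.96 or higher in either the MELAS or the Rieske mutant cell line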;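 also: z relative to plate mean and SD of compound and empty wells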)
# [8] = ovarian cancer cell viability with rucaparib, profiling panel, oncology-focused library, rucaparib conditional (AID 1508598); conditions: patient-derived ovarian cancer cells, CellTiter-Glo viability, 144 h, stronger effect = lower value
# [9] = viability rescue of complex I mutant cybrids, primary screen, cell-based, galactose medium, ATP luminescence (AID 1645843;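 active = z-score of at least 1.8 in each of two replicates, scored against plate mean and spread of sample wells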;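 also: positive z means more ATP and so rescue of galactose-driven cybrid death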); conditions: complex I mutant cybrid cells, 72 h, stronger effect = higher value
# [10] = JHH-DIPG-1 glioma cell viability, MIPE5.0 library, CellTiter-Glo luminescence, qHTS (AID 1347067; cut-off not given, nearly all actives have AC50 up to about 26 µM;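 also: cells exposed to compound for 48 hours before readout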); conditions: JHH-DIPG-1 glioma viability, CellTiter-Glo ATP luminescence
# [11] = SU-DIPG-XXV glioma cell viability, MIPE5.0 library, qHTS (AID 1347068; cut-off not given, nearly all actives have IC50 up to about 30 µM;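 as to IC50: cells exposed to compound for 48 hours before viability readout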)
# [12] = liver-stage malaria parasite growth inhibition, primary screen, cell-based, HepG2, luciferase luminescence, HepG2 viability (AID 624349; in the data active = parasite load remaining mostly below about 12%, no sharp cut-off; inactive = mostly above about 10%;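 also: 100% = mean of DMSO negative control wells on the same plate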); conditions: P. berghei liver stage in HepG2, luciferase luminescence, concentration not given here; parasite load remaining: stronger effect = lower value; viability: measured here: HepG2 viability without parasites
# [13] = growth inhibition of DIPG glioma cells, dose response, cell-based, SU-DIPG-XIII, MIPE4.0, CellTiter-Glo, qHTS (AID 1347061; cut-off not given, nearly all actives have AC50 up to about 37 µM;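 also: cells exposed to compound for 48 hours before readout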); conditions: SU-DIPG-XIII viability, CellTiter-Glo ATP luminescence
# [14] = SU-DIPG-VI glioma cell viability, MIPE4.0 library, CellTiter-Glo luminescence, qHTS (AID 1347066; cut-off not given, nearly all actives have AC50 up to about 30 µM;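 also: cells exposed to compound for 48 hours before readout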); conditions: CellTiter-Glo ATP luminescence
# [15] = stronger effect = lower value, cell number ratio, induced over uninduced
# [16] = measured here: relative caspase fold change +Dox/-Dox
# [17] = measured here: total cells with miR-34 induction, stronger effect = lower value
# [18] = measured here: total cells without miR-34 induction
smiles,measurement,setting,value
O=C(O)Cc1cccc(OCCCN(Cc2cccc(C(F)(F)F)c2Cl)CC(c2ccccc2)c2ccccc2)c1,remaining activity,[1],110% (inactive)
same,outcome,[2],inactive
same,AC50,[3],20.9 µM (active)
same,AC50,[4],20.9 µM (active)
same,fold change,[5]; [15],0.882 (inactive) and 1.33 (inactive)
same,fold change,[5]; [16],0.748 and 1.3
same,cell count,[5]; [17],7570 and 3160
same,cell count,[5]; [18],8580 and 2370
same,SSMD,[6],0.414
same,cell count,[6],6290
same,plate-normalised HSF1 focus index,[6],1.02 (inactive)
same,z-score,"[7]; MELAS cybrid survival, CellTiter-Glo 48 h, stronger effect = higher value",-0.168 (inactive)
same,z-score,"[7]; Rieske KO mouse fibroblast survival, CellTiter-Glo 72 h",-0.731
same,viability,"[8]; at 0.000305 µM, OCI-C5x cells, with rucaparib 10 µM, 100% = cells with rucaparib alone",118% (inactive)
same,viability,"[8]; at 0.000305 µM, OCI-C5x cells, without rucaparib",117% (inactive)
same,viability,"[8]; at 0.000305 µM, OCI-P5x cells, with rucaparib 20 µM, 100% = cells with rucaparib alone",107% (inactive)
same,viability,"[8]; at 0.000305 µM, OCI-P5x cells, without rucaparib",111% (inactive)
same,viability,"[8]; at 0.00122 µM, OCI-C5x cells, with rucaparib 10 µM, 100% = cells with rucaparib alone",118% (inactive)
same,viability,"[8]; at 0.00122 µM, OCI-C5x cells, without rucaparib",129% (inactive)
same,viability,"[8]; at 0.00122 µM, OCI-P5x cells, with rucaparib 20 µM, 100% = cells with rucaparib alone",108% (inactive)
same,viability,"[8]; at 0.00122 µM, OCI-P5x cells, without rucaparib",95.8% (active)
same,viability,"[8]; at 0.00488 µM, OCI-C5x cells, with rucaparib 10 µM, 100% = cells with rucaparib alone",115% (inactive)
same,viability,"[8]; at 0.00488 µM, OCI-C5x cells, without rucaparib",125% (inactive)
same,viability,"[8]; at 0.00488 µM, OCI-P5x cells, with rucaparib 20 µM, 100% = cells with rucaparib alone",106% (inactive)
same,viability,"[8]; at 0.00488 µM, OCI-P5x cells, without rucaparib",108% (inactive)
same,viability,"[8]; at 0.0195 µM, OCI-C5x cells, with rucaparib 10 µM, 100% = cells with rucaparib alone",113% (inactive)
same,viability,"[8]; at 0.0195 µM, OCI-C5x cells, without rucaparib",125% (inactive)
same,viability,"[8]; at 0.0195 µM, OCI-P5x cells, with rucaparib 20 µM, 100% = cells with rucaparib alone",101% (inactive)
same,viability,"[8]; at 0.0195 µM, OCI-P5x cells, without rucaparib",105% (inactive)
same,viability,"[8]; at 0.0781 µM, OCI-C5x cells, with rucaparib 10 µM, 100% = cells with rucaparib alone",114% (inactive)
same,viability,"[8]; at 0.0781 µM, OCI-C5x cells, without rucaparib",123% (inactive)
same,viability,"[8]; at 0.0781 µM, OCI-P5x cells, with rucaparib 20 µM, 100% = cells with rucaparib alone",109% (inactive)
same,viability,"[8]; at 0.0781 µM, OCI-P5x cells, without rucaparib",103% (inactive)
same,viability,"[8]; at 0.313 µM, OCI-C5x cells, with rucaparib 10 µM, 100% = cells with rucaparib alone",114% (inactive)
same,viability,"[8]; at 0.313 µM, OCI-C5x cells, without rucaparib",119% (inactive)
same,viability,"[8]; at 0.313 µM, OCI-P5x cells, with rucaparib 20 µM, 100% = cells with rucaparib alone",93.8% (active)
same,viability,"[8]; at 0.313 µM, OCI-P5x cells, without rucaparib",96.5% (active)
same,viability,"[8]; at 1.25 µM, OCI-C5x cells, with rucaparib 10 µM, 100% = cells with rucaparib alone",111% (inactive)
same,viability,"[8]; at 1.25 µM, OCI-C5x cells, without rucaparib",114% (inactive)
same,viability,"[8]; at 1.25 µM, OCI-P5x cells, with rucaparib 20 µM, 100% = cells with rucaparib alone",96.5% (active)
same,viability,"[8]; at 1.25 µM, OCI-P5x cells, without rucaparib",92.3% (active)
same,viability,"[8]; at 5 µM, OCI-C5x cells, with rucaparib 10 µM, 100% = cells with rucaparib alone",92.1% (active)
same,viability,"[8]; at 5 µM, OCI-C5x cells, without rucaparib",100% (inactive)
same,viability,"[8]; at 5 µM, OCI-P5x cells, with rucaparib 20 µM, 100% = cells with rucaparib alone",43.4% (active)
same,viability,"[8]; at 5 µM, OCI-P5x cells, without rucaparib",87.5% (active)
same,z-score,[9],-0.7 (inactive)
CCCC[C@@H](C=O)NC(=O)[C@H](CC(C)C)NC(=O)OCc1ccccc1,remaining activity,[1],86.3% (inactive)
same,outcome,[4],inactive
same,outcome,[10],inactive
same,IC50,[11],16.6 µM (active)
same,fold change,[5]; [15],0.927 (inactive) and 0.862 (inactive)
same,fold change,[5]; [16],1.01 and 0.983
same,cell count,[5]; [17],6040 and 7590
same,cell count,[5]; [18],6520 and 8800
same,z-score,[9],2.31 (inactive)
N#C/C(=C(/N)Sc1ccc(N)cc1)c1ccccc1C(F)(F)F,parasite load remaining,[12],62.2% (inactive)
same,viability,[12],76.3%
same,remaining activity,[1],113% (inactive)
same,AC50,[13],18.7 µM (active)
same,outcome,[4],inactive
same,outcome,[14],inactive
same,outcome,[11],inactive
same,fold change,[5]; [15],0.944 (inactive)
same,fold change,[5]; [16],0.995
same,cell count,[5]; [17],5510
same,cell count,[5]; [18],5840
same,z-score,[9],-0.775 (inactive)
